# Test results taken from article PMC5540273 (PLoS ONE, 2017).
# Like-named read-outs stand apart in the source and are kept apart here.
# Tests used:
# [1] = tested on: RPS6KA4(Kin.Dom.1-N-terminal); settings: n = 1
# [2] = tested on: RPS6KA4(Kin.Dom.2-C-terminal); settings: n = 1
# [3] = tested on: RPS6KA5(Kin.Dom.1-N-terminal); settings: concentration: 1 μM, replicates: in singlicate; n = 1
# [4] = tested on: RPS6KA5(Kin.Dom.2-C-terminal); settings: concentration: 1 μM, replicates: in singlicate; n = 1
# [5] = tested on: T1, RSK1(Kin.Dom.1-N-terminal); settings: concentration: 1 μM, replicates: in singlicate; n = 1
# T1 construct: gene RPS6KA1
# [6] = tested on: T2, RSK1(Kin.Dom.2-C-terminal); settings: concentration: 1 μM, replicates: in singlicate; n = 1
# T2 construct: gene RPS6KA1
# [7] = tested on: T3, RSK2(Kin.Dom.1-N-terminal); settings: concentration: 1 μM, replicates: in singlicate; n = 1
# T3 construct: gene RPS6KA3
# [8] = tested on: T4, RSK2(Kin.Dom.2-C-terminal); settings: concentration: 1 μM, replicates: in singlicate; n = 1
# T4 construct: gene RPS6KA3
# [9] = tested on: T5, RSK3(Kin.Dom.1-N-terminal); settings: concentration: 1 μM, replicates: in singlicate; n = 1
# T5 construct: gene RPS6KA2
# [10] = tested on: T6, RSK3(Kin.Dom.2-C-terminal); settings: concentration: 1 μM, replicates: in singlicate; n = 1
# T6 construct: gene RPS6KA2
# [11] = tested on: T7, RSK4(Kin.Dom.1-N-terminal); settings: concentration: 1 μM, replicates: in singlicate; n = 1
# T7 construct: gene RPS6KA6
# [12] = tested on: T8, RSK4(Kin.Dom.2-C-terminal); settings: concentration: 1 μM, replicates: in singlicate; n = 1
# T8 construct: gene RPS6KA6
# S6K1 = settings: concentration: 1 μM, replicates: in singlicate; n = 1
# SBK1 = settings: concentration: 1 μM, replicates: in singlicate; n = 1
# SGK2 = settings: concentration: 1 μM, replicates: in singlicate; n = 1
# SGK3 = settings: concentration: 1 μM, replicates: in singlicate; n = 1
# SGK = settings: concentration: 1 μM, replicates: in singlicate; n = 1
# SIK2 = settings: concentration: 1 μM, replicates: in singlicate; n = 1
# SIK = settings: concentration: 1 μM, replicates: in singlicate; n = 1
# SLK = settings: concentration: 1 μM, replicates: in singlicate; n = 1
# [13] = concentration: 1 μM, replicates: in singlicate
# 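Note: KINOMEscan kinase panel screen.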
structure (smiles),measurement,setting,value
CCCCc1nn2ncccc2c1-c1ccnc(Nc2ccc(N3CCN(C)CC3)cc2)n1 [GW684941],%Inh,[1]; [13],8%
same,%Inh,[2]; [13],0%
same,%Inh,[3],0%
same,%Inh,[4],43%
same,%Inh,[5],0%
same,%Inh,[6],31%
same,%Inh,[7],71%
same,%Inh,[8],20%
same,%Inh,[9],5%
same,%Inh,[10],0%
same,%Inh,[11],0%
same,%Inh,[12],82%
same,%Inh,S6K1,0%
same,%Inh,SBK1,30%
same,%Inh,SGK2,0%
same,%Inh,SGK3,0%
same,%Inh,SGK,24%
same,%Inh,SIK2,84%
same,%Inh,SIK,83%
same,%Inh,SLK,69%
Cl.NC(=O)c1cccc(Nc2nccc(Nc3ccc(Oc4c(Cl)cccc4Cl)c(Cl)c3)n2)c1 [GW659009],%Inh,[1]; [13],0%
same,%Inh,[2]; [13],0%
same,%Inh,[3],0%
same,%Inh,[4],5%
same,%Inh,[5],0%
same,%Inh,[6],0%
same,%Inh,[7],0%
same,%Inh,[8],5%
same,%Inh,[9],3%
same,%Inh,[10],0%
same,%Inh,[11],0%
same,%Inh,[12],0%
same,%Inh,S6K1,0%
same,%Inh,SBK1,24%
same,%Inh,SGK2,4%
same,%Inh,SGK3,0%
same,%Inh,SGK,19%
same,%Inh,SIK2,0%
same,%Inh,SIK,90.2%
same,%Inh,SLK,0%
CCn1c(-c2nonc2N)nc2c(C#CC(C)(C)O)nc(OC[C@H](N)c3ccccc3)cc21 [GSK943949],%Inh,[1]; [13],0%
same,%Inh,[2]; [13],57%
same,%Inh,[3],6%
same,%Inh,[4],0%
same,%Inh,[5],59%
same,%Inh,[6],0%
same,%Inh,[7],0%
same,%Inh,[8],0%
same,%Inh,[9],0%
same,%Inh,[10],0%
same,%Inh,[11],0%
same,%Inh,[12],0%
same,%Inh,S6K1,4%
same,%Inh,SBK1,0%
same,%Inh,SGK2,18%
same,%Inh,SGK3,0%
same,%Inh,SGK,6%
same,%Inh,SIK2,0%
same,%Inh,SIK,2%
same,%Inh,SLK,6%
O=C(Nc1cccc(-c2nn3ncccc3c2-c2ccnc(Nc3ccccc3)n2)c1)c1c(F)cccc1F [GSK198271],%Inh,[1]; [13],18%
same,%Inh,[2]; [13],0%
same,%Inh,[3],18%
same,%Inh,[4],0%
same,%Inh,[5],95.3%
same,%Inh,[6],5%
same,%Inh,[7],0%
same,%Inh,[8],0%
same,%Inh,[9],37%
same,%Inh,[10],17%
same,%Inh,[11],1%
same,%Inh,[12],22%
same,%Inh,S6K1,0%
same,%Inh,SBK1,13%
same,%Inh,SGK2,0%
same,%Inh,SGK3,4%
same,%Inh,SGK,0%
same,%Inh,SIK2,6%
same,%Inh,SIK,44%
same,%Inh,SLK,95%
O=C(Nc1cccc(-c2nn3ccccc3c2-c2ccnc(Nc3cccc(F)c3)n2)c1)c1c(F)ccc(F)c1Cl [GSK357952],%Inh,[1]; [13],15%
same,%Inh,[2]; [13],0%
same,%Inh,[3],28%
same,%Inh,[4],20%
same,%Inh,[5],63%
same,%Inh,[6],14%
same,%Inh,[7],18%
same,%Inh,[8],8%
same,%Inh,[9],24%
same,%Inh,[10],0%
same,%Inh,[11],4%
same,%Inh,[12],0%
same,%Inh,S6K1,2%
same,%Inh,SBK1,12%
same,%Inh,SGK2,0%
same,%Inh,SGK3,2%
same,%Inh,SGK,10%
same,%Inh,SIK2,16%
same,%Inh,SIK,34%
same,%Inh,SLK,91.2%
Cl.c1ccc(-c2ccc3c(Nc4ccc5[nH]ccc5c4)ccnc3c2)nc1 [GW440138],%Inh,[1]; [13],0%
same,%Inh,[2]; [13],0%
same,%Inh,[3],0%
same,%Inh,[4],3%
same,%Inh,[5],0%
same,%Inh,[6],0%
same,%Inh,[7],0%
same,%Inh,[8],0%
same,%Inh,[9],0%
same,%Inh,[10],15%
same,%Inh,[11],0%
same,%Inh,[12],34%
same,%Inh,S6K1,0%
same,%Inh,SBK1,0%
same,%Inh,SGK2,0%
same,%Inh,SGK3,6%
same,%Inh,SGK,0%
same,%Inh,SIK2,0%
same,%Inh,SIK,0%
same,%Inh,SLK,84%
c1ccc(-c2cnc3nccnn23)cc1 [AH20685],%Inh,[1]; [13],0%
same,%Inh,[2]; [13],0%
same,%Inh,[3],9%
same,%Inh,[4],0%
same,%Inh,[5],0%
same,%Inh,[6],0%
same,%Inh,[7],0%
same,%Inh,[8],0%
same,%Inh,[9],0%
same,%Inh,[10],0%
same,%Inh,[11],0%
same,%Inh,[12],0%
same,%Inh,S6K1,10%
same,%Inh,SBK1,5%
same,%Inh,SGK2,0%
same,%Inh,SGK3,0%
same,%Inh,SGK,0%
same,%Inh,SIK2,0%
same,%Inh,SIK,0%
same,%Inh,SLK,11%
O=C(Nc1n[nH]c2nc(-c3ccc(O)cc3)ccc12)C1CC1 [SB-710363],%Inh,[1]; [13],8%
same,%Inh,[2]; [13],99.5%
same,%Inh,[3],0%
same,%Inh,[4],53%
same,%Inh,[5],14%
same,%Inh,[6],64%
same,%Inh,[7],52%
same,%Inh,[8],0%
same,%Inh,[9],12%
same,%Inh,[10],0%
same,%Inh,[11],70%
same,%Inh,[12],0%
same,%Inh,S6K1,40%
same,%Inh,SBK1,0%
same,%Inh,SGK2,36%
same,%Inh,SGK3,15%
same,%Inh,SGK,43%
same,%Inh,SIK2,0%
same,%Inh,SIK,0%
same,%Inh,SLK,61%
CCn1c(-c2nonc2N)nc2c(C#CC(C)(C)O)ncc(OCCCCN)c21.O=C(O)C(F)(F)F.O=C(O)C(F)(F)F [GSK507274],%Inh,[1]; 1 µM,10%
same,%Inh,[2]; 1 µM,99%
same,%Inh,[3],37%
same,%Inh,[4],74%
same,%Inh,[5],18%
same,%Inh,[6],0%
same,%Inh,[7],19%
same,%Inh,[8],0%
same,%Inh,[9],11%
same,%Inh,[10],6%
same,%Inh,[11],2%
same,%Inh,[12],7%
same,%Inh,S6K1,1%
same,%Inh,SBK1,44%
same,%Inh,SGK2,12%
same,%Inh,SGK3,2%
same,%Inh,SGK,0%
same,%Inh,SIK2,5%
same,%Inh,SIK,2%
same,%Inh,SLK,1%
COc1cc(Nc2nccc(N3CCC(NC(=O)c4cc5ccccc5s4)C3)n2)cc(OC)c1OC (centres unmarked) [GSK1379760],%Inh,[1]; [13],0%
same,%Inh,[2]; [13],0%
same,%Inh,[3],5%
same,%Inh,[4],4%
same,%Inh,[5],16%
same,%Inh,[6],46%
same,%Inh,[7],0%
same,%Inh,[8],18%
same,%Inh,[9],0%
same,%Inh,[10],0%
same,%Inh,[11],0%
same,%Inh,[12],11%
same,%Inh,S6K1,17%
same,%Inh,SBK1,17%
same,%Inh,SGK2,0%
same,%Inh,SGK3,10%
same,%Inh,SGK,11%
same,%Inh,SIK2,15%
same,%Inh,SIK,14%
same,%Inh,SLK,76%
